Bioassay records from PubChem.
Rows were chosen to be rich in hits. Some 2.3% of all compounds tested hit in one or more screens of this group.
M1 antag: human M1 muscarinic receptor antagonists, primary screen, CHO-K1 cells, Fluo-8 calcium fluorescence, 1536-well. AID 588852, 2011. inhibition, % at 3 µM. 360,000 compounds, 1.3% hits. CHO-K1 hM1, ACh EC80 antagonist. Muscarinic acetylcholine receptor M1 (Homo sapiens), P11229;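 active = percent inhibition above its own plate's cutoff, namely the mean of that plate's compound wells plus 3 SD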;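 also: peak over basal fluorescence ratio during 140 s after agonist addition; 0% = ACh EC80 plus DMSO and 100% = DMSO alone without agonist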
Target sequence (P11229 whole entry, looked up): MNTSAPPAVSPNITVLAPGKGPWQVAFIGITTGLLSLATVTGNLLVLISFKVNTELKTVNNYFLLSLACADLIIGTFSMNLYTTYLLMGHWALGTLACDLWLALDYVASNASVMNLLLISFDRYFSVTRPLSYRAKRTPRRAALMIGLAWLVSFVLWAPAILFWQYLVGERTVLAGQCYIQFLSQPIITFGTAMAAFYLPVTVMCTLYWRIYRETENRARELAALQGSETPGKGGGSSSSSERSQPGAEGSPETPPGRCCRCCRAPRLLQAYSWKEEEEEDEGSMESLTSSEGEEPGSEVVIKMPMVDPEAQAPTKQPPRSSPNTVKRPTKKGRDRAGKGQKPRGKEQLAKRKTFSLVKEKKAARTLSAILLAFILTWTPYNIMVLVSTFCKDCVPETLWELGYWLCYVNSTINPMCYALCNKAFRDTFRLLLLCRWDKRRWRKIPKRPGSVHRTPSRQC
CHO-K1 Ca antag: nonselective inhibitor or artifact in parental CHO-K1 cells; ATP-induced calcium, Fluo-8 fluorescence; inhibition, % at 3 µM; 360,000 compounds, 0.6% hits; AID 602250;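 active = inhibition above a per-plate cutoff, the plate's mean sample inhibition plus 3 SD, cut at about 24% in these data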;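 also: 0% = DMSO plus EC80 ATP and 100% = DMSO alone without ATP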
CHRM1 agonist: human M1 muscarinic receptor agonists, primary screen, Fluo-8 calcium fluorescence, CHO-K1 cells, HTS; Muscarinic acetylcholine receptor M1 (Homo sapiens), P11229; CHO-K1 hM1, agonist mode; 0% DMSO, 100% acetylcholine EC100; activation, % at 3 µM; 360,000 compounds, 0.33% hits; AID 588814, 2011;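 active = activation above the run's mean compound activation plus 3 SD, cut at about 16% in these data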;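 also: peak over basal fluorescence ratio within a 140 s kinetic read after compound addition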
CHRM1 PAM: human M1 muscarinic receptor positive allosteric modulators, primary screen, CHO-K1 cells, Fluo-8 calcium fluorescence, 1536-well; CHO-K1 hM1, ACh EC20; 0% = ACh EC20, 100% = maximal ACh; Muscarinic acetylcholine receptor M1 (Homo sapiens), P11229; 360,000 compounds, 0.088% hits; AID 588819, 2011; activation, % at 3 µM; in the data active = activation above about 19%, passing the limit was not always enough
M1 PAM parental: nonselective calcium activators in parental CHO-K1 cells, primary screen, counter-screen for M1 PAM project, cell-based, Fluo-8 calcium fluorescence, full deck, 1536-well; 360,000 compounds, 0.02% hits; activation, % at 3 µM; AID 602247, 2012; ATP EC20; 0% at ATP EC20, 100% at ATP max;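 active = activation above the run cutoff, the mean activation of all test compounds plus 3 SD, cut at about 40% in these data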;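 also: peak over basal fluorescence ratio in a 140 s read after ATP addition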
CHO-K1 Ca ag: counter-screen for M1 agonists: effect in parental CHO-K1 cells | activation, % at 3 µM | Fluo-8 calcium fluorescence; scaled to maximal ATP response, vehicle zero | 360,000 compounds, 0.48% hits; in the data active = activation above about 15%;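 also: untransfected CHO-K1 host cells lacking M1 receptor as counterscreen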
* hit, by the source's call.

SMILES	M1 antag	CHO-K1 Ca antag	CHRM1 agonist	CHRM1 PAM	M1 PAM parental	CHO-K1 Ca ag
COc1ccc2[nH]c3c(NCCC4=CCCCC4)ncnc3c2c1	23	14	0	-9	-12	15*
O=C(Nc1ccc(-c2nc3cccnc3s2)cc1)c1cccnc1Cl	-4	-10	2	3	18	3
Cc1ccc(C)c(NC(=O)Cn2nc(C(F)(F)F)cc2C2CC2)c1	-20	-41	1	26*	2	0
CCOC(=O)C1CCCN(C(=O)c2cc(CN3C(=O)c4ccccc4C3=O)ccc2OC)C1 (stereo not drawn)	9	4	8	10	-9	0
CN(c1ccc(Br)cc1)S(=O)(=O)c1ccc2[nH]cc(C(=O)NCCN3CCOCC3)c(=O)c2c1	-8	-19	-4	7	5	0
COc1ccc(CN2CCCC(C(=O)c3ccc(SC)cc3)C2)cc1Cn1cccn1 (stereo not drawn)	88*	18	-4	-25	-19	2
CCOCCCn1c(SCC(=O)Nc2ccccc2)nc2ccccc2c1=O	0	35*	-6	-2	-24	0
CC1(OC(=O)C2CCCC2)C(=O)C=C2C=C(c3ccsc3)N(CC3CC3)C=C2C1=O (stereo not drawn)	67*	7	-13	-39	-11	0
O=C1CCCN1c1ccc(S(=O)(=O)NCCOc2ccccc2)cc1	7	18	3	-3	-8	3
COc1cc(-c2coc3c(C(=O)NCc4ccc(OC)c(OC)c4)cccc23)ccc1O	30*	-4	7	-16	-7	15*
COCCN(C(=O)CSc1nnc(-c2ccco2)n1C)c1c(N)n(CC(C)C)c(=O)[nH]c1=O	-14	-18	0	20	22	-1
CC(C)c1csc(CN2CCC(n3nccc3NC(=O)Cc3ccccc3)CC2)n1	-10	-10	-4	10	18	3
CC(C)CNC(=O)C1c2ccccc2Oc2ccccc21	-4	-13	-5	6	16	0
CC(=O)c1cc(CN2CCC(n3nccc3NC(=O)c3ccccc3)CC2)cs1	-2	-2	-6	-1	-1	0
Cc1ccc(NC(=O)COC(=O)CCCC2=NS(=O)(=O)c3ccccc3N2)cc1C	-6	-8	-7	2	-18	0
COC(=O)c1ccc(CN2CCC(Oc3cccc(C(=O)N4CCCC4)c3)CC2)cc1	94*	-2	-1	-21	4	2
Cc1oc(-c2ccc(Cl)cc2)nc1CS(=O)CC(=O)NCCN1CCCC1 (stereo not drawn)	-2	25*	-11	0	-4	0
Cc1ccc(C(=O)NNC(=S)NC(=O)c2ccc(Cl)cc2)cc1	45*	9	98*	-38	-19	102*
O=C(COC(=O)c1ccc(S(=O)(=O)N2CCCC2)cc1)Nc1cccc(Br)c1	29*	-5	-4	-17	-17	2
CC1Cc2c([nH]c3ccccc23)C(=O)N1 (stereo not drawn)	-18	-3	-3	9	9	0
CC(=O)c1ccc(OCCCC(=O)NCCc2ccccc2)cc1	5	4	-3	0	2	0
COc1ccc(/C=N/NC(=O)c2nnn(-c3nonc3N)c2-c2cccc(OC)c2)cc1	-8	-16	38*	4	29	9
COc1ccc(-c2cn(-c3ccc(Br)cc3)c3[n+]2CCS3)cc1	44*	1	-8	-25	1	0
CC(C)(C)N1C(=O)[C@H]2[C@@H](c3ccc(Br)cc3)N3C(=O)N(c4cccc(Cl)c4)C(=O)[C@@]3(Cc3ccccc3)[C@H]2C1=O	-5	-17	1	15	12	1
COc1ccc(N(CC(=O)N2c3ccccc3CC2C)S(=O)(=O)c2c(C)nn(C)c2C)cc1 (stereo not drawn)	28*	18	-7	-10	-5	6
SMILES	M1 antag	CHO-K1 Ca antag	CHRM1 agonist	CHRM1 PAM	M1 PAM parental	CHO-K1 Ca ag
Cc1cccc(/C=N/NC(=O)c2cc(C)nc3ccccc23)n1	0	-6	-3	1	-2	3
O=C(CN1CCCCCC1)Nc1ccccc1C(=O)Nc1ccccc1	-9	2	-6	4	0	0
CCOC(=O)N1CCN(C(=O)c2nc3ccccc3s2)CC1	-24	-17	-3	11	14	1
Cc1cc(C)nc(NN2C(=O)/C(=C/c3ccccc3)SC2=S)n1	4	4	-5	1	-7	0
CCOC(=O)N1CCC(N2CCN(c3cc(C)ccc3C)CC2)CC1	51*	-10	4	-12	3	2
OC1(CC#CCN2CCCCC2)c2ccccc2-c2ccccc21	55*	-11	-7	-27	22	1
O=C(C1=NN[C@@H]2C(=O)N(Cc3ccccc3)C(=O)[C@H]12)c1ccc([N+](=O)[O-])cc1	-2	-7	0	3	22	23*
O=C(c1[nH]c(C(F)(F)F)nc1-c1ccccc1)N1CCCCC1	2	26*	-1	0	-7	0
CC(C)c1ccc(S(=O)(=O)N2CCN(C(=O)c3cc([N+](=O)[O-])ccc3N3CCOCC3)CC2)cc1	-22	-9	-4	8	8	0
C=CCN(C(=O)CNC(=O)c1ccco1)C(C(=O)NC1CCCC1)c1ccc(OC)cc1 (stereo not drawn)	-6	-1	-2	8	-9	0
CSC1=NSC2=NC(=O)/C(=C\c3coc4ccccc4c3=O)C(=N)N12	35*	21	45*	-8	-7	20*
Cc1ccc(-c2nc(SCC(N)=O)c(C#N)c3c2CCCC3)cc1	-4	30*	-4	4	-3	0
S=C(Nc1ccccc1)Nc1ccc(Cl)cn1	37*	-2	-5	-13	8	4
Cc1nc(SCC(=O)N2c3ccccc3Sc3ccccc32)n[nH]1	-22	4	-4	-2	7	0
Cc1cc(/C=N/n2cnnc2)c(C)n1-c1ccc(OCc2ccc(F)cc2)cc1	46*	4	-3	-22	2	9
COc1cccc(C(C(=O)NCC2CCCO2)N(C(=O)Cn2nnc3ccccc32)c2ccc(NC(C)=O)cc2)c1 (stereo not drawn)	-11	-21	-1	6	11	2
O=C(Nc1ccc(C(=O)NCCCN2CCN(c3ccc(F)cc3)CC2)cc1)C1=CSCCO1	-6	23	17*	-1	7	13
